Results reported in PubChem BioAssay (NCI).
This is part of a sample that, as a whole, favours compounds with a hit. Of some 83,000 tested, about 20% had one in any assay.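 Single-dose data. Exposure time 48 hours. Values below 10 considered active.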 A number with no mark means an inactive call. Active and inactive are the calls of the source.

Experiments:
Experiment in all cases: NCI-60 one-dose screen, 48 h (100 = growth as untreated, 0 = no growth, -100 = all killed)
Conditions in all cases: 10 µM unless noted
BT-549 breast = system: BT-549 breast
MDA-MB-435 melanoma = system: MDA-MB-435 melanoma
SW-620 colon = system: SW-620 colon
MCF7 breast = system: MCF7 breast
HCT-116 colon = system: HCT-116 colon
HCC-2998 colon = system: HCC-2998 colon
KM12 colon = system: KM12 colon

Row | Compound | growth (BT-549 breast) | growth (MDA-MB-435 melanoma) | growth (SW-620 colon) | growth (MCF7 breast) | growth (HCT-116 colon) | growth (HCC-2998 colon) | growth (KM12 colon)
1 | Cc1ccccc1NC(=O)c1sc2nc(C)c(C(C)O)cc2c1N (centres undefined) | 57.8% | 1.71% (active) | 36.8% | 21% | 22% | 67.9% | 27.7%
2 | CCN1CCC[C@H]1c1cc(O)c2c(c1OC)C[C@H]1C[C@H]3[C@H](N)C(=O)C(C(N)=O)=C(O)[C@@]3(O)C(=O)C1=C2O | -3.73% (active) | -4.48% (active) | 1.96% (active) | 0.852% (active) | -4.51% (active) | -6.34% (active) | 5.97% (active)
3 | CC1(C)CC[C@]2(c3nnc(-c4ccncc4)o3)CC[C@]3(C)C(=CC[C@@H]4[C@@]5(C)CCC(=O)C(C)(C)[C@@H]5CC[C@]43C)[C@@H]2C1 | 80.3% | 79.6% | 85.2% | 64.6% | 61.3% | 94.8% | 93.8%
4 | CCCCCOC(=O)c1ccccc1O | 93.4% | 102% | 105% | 87.6% | 98.9% | 109% | 105%
5 | Cn1c2c(c3ccc(-c4ccn[nH]4)cc3c1=O)C(=O)c1ccccc1-2 | 50.5% | 77.6% | 31.1% | 9.04% (active) | 21.9% | 79.8% | 15.7%
6 | Nc1c(C(=O)Nc2ccccn2)sc2nc3c(cc12)CCCC3 | 44% | -24.6% (active) | 40.2% | 24.2% | 13.6% | 57.1% | 30.8%
7 | COc1ccc(C(=O)c2cc(OC)c(OC)c(OC)c2)cc1OC(=O)C(Cl)(Cl)Cl | -0.136% (active) | -13.5% (active) | 22.9% | 9.81% (active) | 4.91% (active) | 15.4% | 9.4% (active)
8 | Nc1ccccc1NC(=O)c1ccc(CSc2nc(N3CCOCC3)c3cccn3n2)cc1 | 15.3% | -21.2% (active) | 9.25% (active) | 10.3% | 6.78% (active) | 17.6% | 16.6%
9 | O=C1C(Cl)=C(NCCCN(CCCNC2=C(Cl)C(=O)c3ccccc3C2=O)C2=C(Cl)C(=O)c3ccccc3C2=O)C(=O)c2ccccc21 | 85.6% | -86.5% (active) | 47.6% | -19.9% (active) | 4.83% (active) | 92.4% | 80.1%
10 | CC(=O)OC[C@]12CC[C@@H](c3cn(Cc4ccc(Cn5cc([C@@H]6CC[C@]7(COC(C)=O)CC[C@]8(C)[C@H](CC[C@@H]9[C@@]%10(C)CC[C@H](OC(C)=O)C(C)(C)[C@@H]%10CC[C@]98C)[C@@H]67)nn5)cc4)nn3)[C@@H]1[C@H]1CC[C@@H]3[C@@]4(C)CC[C@H](OC(C)=O)C(C)(C)[C@@H]4CC[C@@]3(C)[C@]1(C)CC2 | 91.4% | 105% | 106% | 92.1% | 109% | 104% | 106%
11 | CC(=O)c1ccc(NC(=O)CSc2nnc(-c3cc(-c4ccc(C)cc4)nc4ccccc34)o2)cc1 | 59.1% | 80.9% | 28.4% | 26.6% | -7.47% (active) | 102% | 72%
12 | C=C(C)[C@@H]1CC[C@]2(C(=O)N=C=S)CC[C@]3(C)[C@H](CC[C@@H]4[C@@]5(C)CCC(=O)C(C)(C)[C@@H]5CC[C@]43C)[C@@H]12 | 47.3% | 47.1% | 28.8% | 16.4% | 13.8% | 43.3% | 21.2%
13 | O=C(Nc1nc(-c2ccccc2Cl)cs1)c1cc(-c2ccc(Br)cc2)nc2ccccc12 | 70.9% | 64.5% | 57% | 29.4% | 43.6% | 63.9% | 59%
14 | NC(=O)c1ccc(C2C3=C(CCCC3=O)OC3=C2C(=O)c2ccccc2C3=O)cc1 (centres undefined) | 81.4% | -87.4% (active) | 12% | -28.8% (active) | 1.17% (active) | 77.7% | 44.1%
15 | COc1cc(-c2nn(-c3ccc(Br)cc3)cc2CO)ccc1O | 89.6% | 108% | 104% | 92.1% | 92.6% | 104% | 91.7%
16 | C=C1C(=O)O[C@H]2[C@H]1CC/C(COC(=O)c1cccnc1)=C\CC[C@@]1(C)O[C@@H]21 | 68.4% | 49.7% | 17.7% | 21.4% | 15.9% | 108% | 109%

Row | Compound | growth (BT-549 breast) | growth (MDA-MB-435 melanoma) | growth (SW-620 colon) | growth (MCF7 breast) | growth (HCT-116 colon) | growth (HCC-2998 colon) | growth (KM12 colon)
17 | COc1ccc(NC(=O)c2ccc(Nc3ncnc4[nH]c(C)c(C)c34)cc2)cc1 | 99.1% | 108% | 102% | 100% | 106% | 104% | 103%
18 | CCCCn1c2cc(OCc3cn(-c4ccc(Cl)cc4)nn3)ccc2c2ccnc(C)c21 | 61.7% | 60.2% | 34.2% | 25.8% | 8.91% (active) | 43.8% | 41.9%
19 | COc1cc(C2=NNC(c3ccc(N(C)C)cc3)C2)cc(OC)c1OC (centres undefined) | 35.1% | 19% | 20% | 20.2% | 9.9% (active) | 7.82% (active) | 14.4%
20 | N#Cc1c(-c2ccc(F)cc2)nc(N/N=C/c2c[nH]c3ccccc23)nc1N1CCOCC1 | 75.5% | 77.2% | 7.62% (active) | 51.5% | 44.3% | 59% | 40%
21 | CN1CCN(CC#CCOC(=O)CNC(=O)[C@]23CCC(C)(C)C[C@H]2C2=CC[C@@H]4[C@@]5(C)CC[C@H](O)C(C)(C)[C@@H]5CC[C@@]4(C)[C@]2(C)CC3)CC1 | 88.9% | 101% | 86.8% | 72% | 76.2% | 106% | 94.5%
22 | O=C(Nc1nccs1)c1noc2ccccc12 | 102% | 105% | 98.8% | 63.9% | 93.8% | 105% | 94.3%
23 | CC1CCN(CCCCCOc2ccc3oc4ccccc4c(=O)c3c2)CC1 | 80.3% | 79.9% | 81.7% | 68.3% | 52.7% | 79.5% | 69.9%
24 | COc1ccc2[nH]c(=O)c(/C=C/C(=O)c3ccccc3OC)cc2c1 | 18.9% | -10% (active) | 8.4% (active) | 10% | 16% | 23.1% | 4.37% (active)
25 | Cc1cccc2nc3c(n12)C(=O)C(=O)c1ccccc1-3 | 78.6% | -86% (active) | 79.4% | 47.9% | 38.7% | 115% | 90.6%
26 | Sc1cccc2cccnc12 | 48.4% | 44.9% | 38.7% | 26.8% | 11.5% | 40% | 25.4%
27 | Oc1c(CCl)cc(Cl)cc1Cc1cc(Cl)cc(Cc2cc(Cl)cc(CCl)c2O)c1O | 23.9% | 44.1% | 25.5% | 8.55% (active) | 3.12% (active) | 19.5% | 23.2%
28 | C=C1C(=O)O[C@H]2[C@H]1CC/C(COC(=O)c1cn(C)c3ccccc13)=C\CC[C@@]1(C)O[C@@H]21 | -24.4% (active) | -51.2% (active) | -65.7% (active) | -46.1% (active) | -77.6% (active) | 34.9% | 31.2%
29 | CCCCCCN1C(=O)CN=C1Nc1ccc2cc3ccc(NC4=NCC(=O)N4CCCCCC)cc3nc2c1 | 78.1% | 55.3% | -51.6% (active) | 0.96% (active) | 20.1% | 47.2% | 31.1%
30 | COc1ccc(-n2nc(C(=O)NCC(=O)O)nc2-c2ccccc2)cc1 | 94.2% | 111% | 112% | 98.2% | 101% | 118% | 108%
31 | O=[N+]([O-])c1ccc(N=Nc2c(O)c(N=Nc3cc([N+](=O)[O-])cc([N+](=O)[O-])c3O)cc(N=Nc3cc(S(=O)(=O)O)cc4cc(S(=O)(=O)O)cc(O)c34)c2O)cc1 | 104% | 107% | 108% | 99.6% | 80.9% | 104% | 103%
32 | C=C1C(=O)O[C@H]2[C@H]1CC/C(C=Nc1c(N)cc(F)cc1Br)=C\CC[C@@]1(C)O[C@@H]21 | 84.8% | 83.2% | 26.5% | 24.4% | 48.2% | 109% | 98.8%
